Assay [1] in a line: qHTS assay to identify small molecule agonists of the vitamin D receptor (VDR) signaling pathway - cell viability counter screen (AID 743224). Note: nearly all actives have a fitted effect of over 50% in size. Note: potency is the fitted concentration of half-maximal effect. The gist of the method: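 Here cell health was gauged by luminescent ATP detection (CellTiter-Glo, 30 min RT) in VDR-bla cells that had been incubated with test compounds for 16 h at 37C and 5% CO2.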
The nature of assay [2]: qHTS assay to identify small molecule antagonists of the vitamin D receptor (VDR) signaling pathway - cell viability counter screen (AID 743225). Note: nearly all actives have a fitted effect of over 50% in size. The gist of the method:
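Same-well multiplex: following 16 h treatment of HEK 293T cells carrying a UAS-driven beta-lactamase reporter with compound and agonist (3 nM final), and a 2 h FRET substrate step, CellTiter-Glo was added and luminescence read after 30 min.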

Assay [3] can be described thus: qHTS assay to identify small molecule agonists of the NFkB signaling pathway (AID 1159509; active = well fitted curve in the direction sought with a large enough effect in the signal ratio in the repeat runs, not every such curve was filed as active; the % refers to the signal ratio). The gist of the method: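 NFkB-bla ME-180 cells with a beta-lactamase reporter under an NF-kB response element were plated overnight, treated with compounds in DMSO for 5 hr at 37 C, then loaded with FRET substrate for 1.5 hr at room temperature.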
The nature of assay [4]: qHTS assay to identify small molecule agonists of the endoplasmic reticulum stress response signaling pathway - cell viability counter screen (AID 1159517; calls by dose curve;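 note: HeLa cells carrying an ER stress response element beta-lactamase reporter; nearly all actives have a fitted effect of over 50% in size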). The method in brief: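 Counter-screen wells were identical to the reporter wells. Cells were plated at 1,500 per well and dosed for 5 hr, then read for luminescence 30 min after CellTiter-Glo addition.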
Assay [5] is described as follows: qHTS assay to identify small molecule antagonists of the retinoid-related orphan receptor gamma (ROR-gamma) signaling pathway - cell viability counter screen (AID 1159520). Note: nearly all actives have a fitted effect of over 50% in size. Note: potency is the fitted concentration of half-maximal effect. The method in brief: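 Tet-on ROR gamma CHO cells were given compounds for 2 hr, then doxycycline hyclate at 1 uM final, and incubated 16 hr at 37 C. Viability was measured as ATP content by CellTiter-Glo luminescence.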

Assay [6] has as its target Nuclear receptor ROR-gamma (Homo sapiens) (UniProt P51449). In words: qHTS assay to identify small molecule antagonists of the retinoid-related orphan receptor gamma (ROR-gamma) signaling pathway (AID 1159521; note: nearly all actives have a fitted effect of over 50% in size; note: potency is the fitted concentration of half-maximal effect). The gist of the method: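 Inducible-expression reporter assay: doxycycline (1 uM final) switched on RORγ in CHO cells bearing a ROR response element-luciferase construct, with test compounds present from 2 h beforehand. Decreased luminescence after 16 h defined antagonist activity.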

Assay [7] can be described thus: qHTS assay to identify small molecule agonists of the AP-1 signaling pathway - cell viability counter screen (AID 1159525; calls by dose curve; note: nearly all actives have a fitted effect of over 55% in size). The method in brief:
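AP-1-bla ME-180 cells in Opti-MEM with 0.5% dialyzed FBS, compound exposure 5 h at 37 C in 15-point titration. Viability read in the same wells as ATP content by CellTiter-Glo luminescence, normalised to tetra-n-octylammonium bromide and DMSO controls.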

Assay [8] is described as follows: qHTS assay to identify small molecule agonists of the AP-1 signaling pathway (AID 1159526; calls by dose curve).
A short description of assay [9]: qHTS assay to identify small molecule antagonists of the retinoid acid receptor (RAR) signaling pathway - cell viability counter screen (AID 1159551). Note: nearly all actives have a fitted effect of over 35% in size. Note: potency is the fitted concentration of half-maximal effect. The method in brief: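 Seed C3RL4 cells; next day add compound, then retinol to 1 uM final; incubate 6 h at 37 C; add CellTiter-Glo; read luminescence after 30 min at RT.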
The nature of assay [10]: qHTS assay to identify small molecule agonists of the retinoic acid receptor (RAR) signaling pathway (AID 1159553). Note: potency is the fitted concentration of half-maximal effect. Conditions: C3RL4 RARE luciferase reporter, agonist, 6 h; activation: at 73.3 µM (top of the series). The method in brief:
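Activation of retinol signaling was monitored via a RARE luciferase reporter in C3RL4 cells. After 6 hr compound treatment at 37 C, detection reagent was added for 30 min at room temperature before luminescence reading.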

A short description of assay [11]: qHTS assay to identify small molecule antagonists of the retinoic acid receptor (RAR) signaling pathway (AID 1159552; note: nearly all actives have a fitted effect of over 50% in size; note: potency is the fitted concentration of half-maximal effect). The method in brief: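 Antagonism of retinol-induced RARE reporter activity was measured in C3RL4 cells. Exposure to compounds and 1 uM final retinol lasted 6 hr at 37 C, with luminescence as endpoint.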
The nature of assay [12]: qHTS assay to identify small molecule antagonists of the estrogen related receptor (ERR) signaling pathway - cell viability counter screen (AID 1224818).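 Note: viability measured after 17.5 h of compound exposure.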 The gist of the method:
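In the same ERR cell assay, compound-treated wells (17.5 h, 37 C) were multiplexed with a fluorogenic viability reagent, CellTiter-Fluor, read after 30 min to flag cytotoxic substances.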

The nature of assay [13]: qHTS assay to identify small molecule antagonists of the estrogen related receptor signaling pathway with the pleiotropic PPARgamma coactivator (PGC) cell viability counter screen (AID 1224822). The gist of the method:
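Compounds in DMSO, with positive and negative controls, were applied to PGC/ERR cells (2,000/well) and left 17.5 h at 37 C before CellTiter-Fluor detection.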

In assay [14] the target is Retinoic acid receptor RXR-alpha (Homo sapiens) (UniProt P19793). In words: qHTS assay to identify small molecule agonists of the RXR signaling pathway (AID 1159527; calls by dose curve; note: nearly all actives have a fitted effect of over 35% in size). The method in brief: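 Compounds in DMSO were added to RXR-alpha-UAS-bla HEK 293T cells kept in 2% charcoal-stripped serum, and incubated 16 hr at 37 C with 5% CO2. Reporter signal came from a 2 hr B/G FRET substrate step.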
Retinoic acid receptor RXR-alpha (Homo sapiens), sequence (P19793 whole entry, looked up): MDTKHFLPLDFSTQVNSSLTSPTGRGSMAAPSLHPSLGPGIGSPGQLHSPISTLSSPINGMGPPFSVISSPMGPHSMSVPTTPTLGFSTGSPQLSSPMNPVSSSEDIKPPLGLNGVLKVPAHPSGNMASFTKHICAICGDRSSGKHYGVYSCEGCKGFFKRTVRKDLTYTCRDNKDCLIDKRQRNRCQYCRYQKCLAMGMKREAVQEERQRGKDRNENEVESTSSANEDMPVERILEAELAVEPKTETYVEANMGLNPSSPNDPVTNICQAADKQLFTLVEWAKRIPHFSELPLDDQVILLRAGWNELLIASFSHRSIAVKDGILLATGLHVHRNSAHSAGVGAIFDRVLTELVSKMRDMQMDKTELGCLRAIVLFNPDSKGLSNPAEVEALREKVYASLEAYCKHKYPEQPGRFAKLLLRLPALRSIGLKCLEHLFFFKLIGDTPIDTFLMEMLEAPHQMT

The nature of assay [15]: qHTS assay to identify small molecule agonists of the RXR signaling pathway - cell viability counter screen (AID 1159529). Note: nearly all actives have a fitted effect of over 50% in size. Note: potency is the fitted concentration of half-maximal effect. The gist of the method:
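Counter screen: CellTiter-Glo luminescence. Cells: RXR-alpha-UAS-bla HEK 293T. Medium: 2% charcoal-stripped FBS. Treatment: 16 h, 37 C. Reagent incubation: 30 min, RT.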

Results filed as inconclusive are left out. Activity calls are given as the source filed them. Unless noted, calls come from the whole dose curve; as a rule, active = well fitted curve in the direction sought with a large enough effect in the repeat runs; inconclusive = weak or mixed curves; inactive = no such curve, though single readings can be large; an effect the other way counts as inactive or inconclusive.

Turning to `CC(C)(O)c1ccc(CNC(=O)c2cccnc2Oc2ccc3nonc3c2)cc1`, the Potency entry in assay [1], in assay [2], in assay [3], in assay [4], in assay [5] and in assay [6] was “inactive” in each case. In addition, the Potency entry in assay [7], in [8], in [9] and in assay [10] was “inactive” each time.

For `Nc1nc2ccc([N+](=O)[O-])cc2s1`, the Potency entry in [1], in assay [3], in assay [4], in assay [5], in [11] and in assay [10] was “inactive” in each case. For the same molecule, the molecule was classed as inactive in assay [12] and in assay [13].

On to `CCCCCCCC/C=C\CCCCCCCCO`, for which the Potency entry in assay [1], in assay [2], in assay [3], in assay [4], in [5] and in [7] was “inactive” throughout. Besides, the Potency entry in assay [8], in assay [14], in assay [15], in [9], in assay [11] and in assay [10] was “inactive” throughout.

As for `Oc1c(I)cc(I)c2cccnc12`, the Potency result in assay [3], in assay [4], in assay [5], in assay [9] and in assay [11] was “inactive” throughout.

Take `OCCOCC#CCOCCO`: the Potency entry in assay [1], in [2], in assay [3], in assay [4], in [6] and in assay [7] was “inactive” each time. Further, the Potency result in [8], in assay [14], in assay [15] and in assay [9] was “inactive” each time.

For the molecule `CC1=C(Br)C(=O)C(Br)=C/C1=C(/c1ccccc1S(=O)(=O)O)c1cc(Br)c(O)c(Br)c1C`, the Potency entry in assay [1], in [3], in [4], in [7], in assay [8] and in assay [15] was “inactive” throughout. For the same molecule, the Potency entry in assay [10] is “inactive”. The Potency in assay [5] was 16.5 µM (active); in assay [6] it was 18.6 µM (active); in [9], 16.5 µM (active); in [11], 20.8 µM (active).

As for `O=C1NC(=O)c2cc([N+](=O)[O-])ccc21`, the Potency entry in assay [2], in assay [3], in assay [4], in [5], in [6] and in assay [7] was “inactive” each time. The Potency entry in [14], in assay [15], in assay [9], in assay [11] and in [10] was “inactive” each time.

With `Brc1cc(Br)c(Oc2cc(Br)c(Br)cc2Br)cc1Br`, in assay [1], the Potency was 23.9 µM (active). The Potency result in assay [2], in assay [3], in assay [4], in assay [5], in [6] and in assay [7] was “inactive” throughout. Further, the Potency result in assay [9] was “inactive”.

On to `CC(CC1c2ccccc2CCc2ccccc21)CN(C)C` (centres undefined), for which the Potency result in [1], in assay [3], in assay [4], in assay [5], in assay [7] and in assay [14] was “inactive” in each case. Also, the Potency result in assay [9] and in [10] was “inactive” throughout.

On to `C=Cc1ccc(S(=O)(=O)O)cc1`, for which the Potency entry in assay [2], in [3], in assay [5], in assay [6], in assay [15] and in [9] was “inactive” each time. Moreover, the Potency entry in assay [11] and in assay [10] was “inactive” throughout.

`O=C1Cc2ccccc2N1c1c(Cl)cccc1Cl`: the Potency result in assay [1], in [3], in assay [4], in [5], in assay [9] and in assay [11] was “inactive” in each case. The Potency entry in assay [10] was “inactive”.

Take `CC(C)C[C@H](NC(=O)[C@H](CCc1ccccc1)NC(=O)CN1CCOCC1)C(=O)N[C@@H](Cc1ccccc1)C(=O)N[C@@H](CC(C)C)C(=O)[C@@]1(C)CO1`: the Potency result in assay [3], in [4], in [7], in assay [8], in [15] and in [9] was “inactive” each time. Also, the Potency result in [11] is “inactive”. In addition, the Potency was 0.75 µM (active) in assay [5], 1.19 µM (active) in assay [6] and 0.0473 µM (active) in assay [10].

As for `Cc1ccc(Cl)c(Nc2ccccc2C(=O)O)c1Cl`, the Potency entry in assay [1], in assay [2], in assay [3], in assay [4], in [5] and in assay [7] was “inactive” in each case. In addition, the Potency entry in assay [8], in [15], in [9], in [11] and in assay [10] was “inactive” throughout. The call in [12] and in assay [13] was inactive.

Regarding `O=c1cc(-c2ccccc2)oc2cc(O)cc(O)c12`, the Potency result in [1], in assay [2], in [3], in assay [4], in assay [5] and in assay [7] was “inactive” in each case. For the same molecule, the Potency result in [15] and in [11] was “inactive” throughout. Further, in [10], the Potency was 0.969 µM (active).

Take `Cc1cc(O)c(C)c(C)c1O`: the Potency in [1] was 29.8 µM (active). For the same molecule, the Potency result in assay [3], in assay [4], in assay [5], in assay [6], in assay [7] and in assay [8] was “inactive” in each case. Besides, the Potency entry in [14], in assay [15] and in assay [9] was “inactive” throughout.

Consider `CC(=O)OCC(=O)NCCCOc1cccc(CN2CCCCC2)c1`, for which the Potency entry in assay [1], in assay [2], in assay [3], in assay [4], in assay [5] and in assay [7] was “inactive” throughout. In addition, the Potency entry in [8], in [14], in assay [15] and in assay [9] was “inactive” each time.

As to `CCOC(=O)c1ccc(O)c(O)c1`, the Potency result in assay [1], in [2], in assay [3], in [4], in [5] and in assay [7] was “inactive” throughout. The Potency result in assay [8], in assay [14], in assay [15], in [9], in assay [11] and in [10] was “inactive” throughout.

Consider `CCn1cc(C(=O)O)c(=O)c2cc(F)c(N3CCNCC3)cc21`, for which the Potency entry in assay [1], in [2], in assay [3], in [4], in assay [5] and in [7] was “inactive” throughout. Moreover, the Potency result in [8], in assay [14], in [15], in [9], in assay [11] and in assay [10] was “inactive” throughout.

Take `COC(=O)[C@H]1[C@H]2C[C@@H]3c4[nH]c5cc(OC)ccc5c4CCN3C[C@H]2C[C@@H](OC(=O)/C=C/c2ccc(O)c(OC)c2)[C@@H]1OC`: the Potency entry in assay [2], in [3], in [4], in [7], in assay [8] and in assay [15] was “inactive” throughout. In addition, in assay [9], the Potency result is “inactive”. The Potency in assay [6] is 13.3 µM (active).

Take `CC[C@]1(O)C[C@H]2CN(CCc3c([nH]c4ccccc34)[C@@](C(=O)OC)(c3cc4c(cc3OC)N(C=O)[C@H]3[C@@](O)(C(=O)OC)[C@H](OC(C)=O)[C@]5(CC)C=CCN6CC[C@]43[C@@H]65)C2)C1`: the Potency entry in assay [2], in [3], in assay [4], in [5], in assay [7] and in assay [15] was “inactive” in each case. In addition, the Potency result in assay [9] was “inactive”. Moreover, in [11], the Potency is 0.168 µM (active).

For the molecule `Cc1ccc2c(Br)cc(Br)c(O)c2n1`, the Potency entry in [1], in assay [3], in assay [4], in [9], in assay [11] and in [10] was “inactive” each time. Also, in [15], the Potency is 26.8 µM (active).

In the case of `CC/C=C1/OC(=O)c2ccccc21`, the Potency entry in assay [1], in assay [2], in [3], in [4], in [5] and in [6] was “inactive” in each case. The Potency entry in assay [9] and in [11] was “inactive” each time.

As for `O=C=Nc1ccc(Cl)c(Cl)c1`, the Potency result in [3], in assay [4], in [5], in assay [7], in [8] and in assay [14] was “inactive” in each case. The Potency entry in assay [9], in [11] and in assay [10] was “inactive” in each case.

In the case of `C=CC(=O)[O-].C=CC(=O)[O-].[Zn+2]`, the Potency result in assay [1], in [2], in assay [3], in assay [4], in assay [5] and in assay [6] was “inactive” throughout. Moreover, the Potency entry in assay [7], in [15], in assay [9] and in assay [11] was “inactive” throughout.

The record behind these values is PubChem BioAssay (Tox21).
